Among the data in PubChem BioAssay AID1974 (The Scripps Research Institute Molecular Screening Center, 2009) are inhibition values, retold here.

Structures are written as SMILES. Among all 300,000 compounds or so, about 3,200 (1.1%) were called active. This excerpt belongs to a sample that is enriched for actives. Values without a mark were called inactive.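 Rule for the calls: active = inhibition above the campaign mean inhibition plus 3 SD (cut at about 35% in these data); inactive = the rest.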

This assay deals with Glutathione S-transferase omega-1 (Homo sapiens) (UniProt P78417). Briefly: human GSTO1 enzyme inhibition – biochemical, fluorescence polarization, counter-screen for RBBP9 inhibitor project, primary screen (AID 1974).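 Note: 0% = GSTO1-1 with DMSO and 100% = wells lacking GSTO1-1 enzyme.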 As to conditions: recombinant GSTO1, activity-based probe fluorescence polarization; at 5.96 µM; hits give high values. (In general: Fluorescence polarisation rises when a labelled molecule tumbles more slowly, as on binding a larger partner.)
Chain of Glutathione S-transferase omega-1 (Homo sapiens) (P78417 whole entry, looked up): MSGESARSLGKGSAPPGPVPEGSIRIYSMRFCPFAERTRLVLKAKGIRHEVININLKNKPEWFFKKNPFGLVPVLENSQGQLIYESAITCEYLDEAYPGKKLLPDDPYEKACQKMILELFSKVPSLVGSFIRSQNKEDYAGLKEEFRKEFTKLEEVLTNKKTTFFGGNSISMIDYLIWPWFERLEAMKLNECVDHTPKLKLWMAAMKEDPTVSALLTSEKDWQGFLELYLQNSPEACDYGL
As usually defined, the inhibition is the drop in the measured response relative to a control, in per cent. Consider `CN(C)CCc1c[nH]c2ccc(Cn3cncn3)cc12`, for which the inhibition was 4.56%.

As for `CC(C)N(C(=O)c1ccc(-c2ccccc2F)cc1)C(C)C`, the inhibition was 0.63%.

On to `CSc1nsc(SCC(=O)Nc2cc(C(=O)O)ccc2C)n1`, for which the inhibition was -0.11%. Under `CCOc1ccc(CCNC(=O)COC(=O)c2ccc(F)c(S(=O)(=O)N3CCOCC3)c2)cc1OCC` stands 11.6%; under `COc1ccc(-c2c(NC(=O)c3ccco3)oc3ccc(Cl)cc3c2=O)cc1`, -7.76%; under `O=[N+]([O-])c1ccc(O)c(/C=N/Nc2ccccc2[N+](=O)[O-])c1`, 0.98%.

Regarding `CCCc1nc2ccccc2c(=O)n1/N=C/c1ccc(O)c(O)c1`, the inhibition is 45.8% (active).

Regarding `CC(C)(C)C(=O)COC(=O)c1cc(S(=O)(=O)N2CCCCC2)ccc1N1CCOCC1`, the inhibition was -0.05%. For `CNC(C)C#Cc1ccc2sc3cc(OC)c(OC)cc3c(=O)c2c1` (stereo not drawn), the inhibition is 0.59%. On to `OCc1ccc(-c2ccccc2)c(-c2ccccc2)c1`, for which the inhibition is 0.95%. For `COc1ccc(S(=O)(=O)NCCCc2ccccc2)cc1`, the inhibition was 6.84%.

Turning to `O=[N+]([O-])c1ncc(Br)cc1Nc1ccccc1`, the inhibition is 13.4%. Regarding `CCC(C)Cn1c(O)cc2nn(-c3nc4ccccc4s3)c(=O)c-2c1C` (stereo not drawn), the inhibition was 36% (active). For the compound `CC(C)CNC(=O)C(=O)Nc1ccc(N(C)C)cc1`, the inhibition was 4.12%. On to `CC(C)CC[n+]1ccn(C2=C([O-])c3ccccc3C(=O)/C2=N\S(=O)(=O)c2ccccc2)c1`, for which the inhibition was 70.8% (active). As to `O=C(Cc1ccccc1)Nc1cccc(NC(=O)c2ccccc2)c1`, the inhibition is -4.68%. Consider `CCN(CC(=O)NCc1cccs1)C(=O)c1ccc(OC)c(S(=O)(=O)N2CCOCC2)c1`, for which the inhibition is 11.9%. For `Cc1ccc(S(=O)(=O)C(C#N)c2nc3ccccc3nc2N2CCCC2)cc1C` (stereo not drawn), the inhibition was 51.4% (active). For the compound `CSc1ccccc1NC(=O)c1cnc2sc(C)cn2c1=O`, the inhibition was -0.65%. Regarding `CC(OC(=O)CCCOc1ccccc1)C(=O)Nc1ccc(Cl)cn1` (stereo not drawn), the inhibition was -0.72%. Turning to `CCCC(=O)Nc1ncnc2c1ncn2[C@@H]1O[C@@H]2OP(=O)(O)OC[C@H]2[C@H]1OC(=O)CCC`, the inhibition was -0.48%.

As to `COC(=O)CCCC1=CC2=CC(=O)C(C)(OC(=O)c3cccs3)C(=O)C2=CN1c1cccc(C#N)c1` (stereo not drawn), the inhibition was 10.6%. Under `CC(C)(C)n1nc(Cc2cccc3ccccc23)c(C#N)c1N` stands 26.1%.
